JMJD2A Tudor – blocks the human JMJD2A Tudor domain; O75164; AlphaScreen JMJD2A-Tudor / H3K4me3 peptide binding; 390,000 tested, 4.4% active; AID 504339; Potency, µM (top dose mostly 114 µM), without a hit: top-dose activity change, negative = inhibition, usual class: inhibitors; also: % is scaled to controls: 0 for no effect and ±100 for the full control effect; nearly all actives have a fitted effect of over 50% in size
HP1b binding inh – blocks HP1-beta chromodomain binding to methylated histone tails. AID 540317. P83916. 390,000 tested, 0.56% active. AlphaScreen HP1-beta / biotin-H3K9me3 peptide binding. Potency, µM (highest dose often 114 µM), for inactives: at the top dose activity change, negative = inhibition, most hits filed as inhibitors; also: nearly all actives have a fitted effect of over 70% in size
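Compound inhibition of the preformed complex between 50 nM HP1-beta and 50 nM biotinylated H3K9me3 peptide was read by AlphaScreen. Buffer was PBS pH 7.4 with 0.01% Tween-20. Incubations ran 30 min at room temperature, with 10 ug/mL donor/acceptor beads.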
L3MBTL1 inh – L3MBTL1 (human) inhibition | Q9Y468 | AlphaScreen L3MBTL1–H3K9me1 peptide binding | Potency, µM (titrated, usually from 57.1 µM), without a hit: at the highest dose activity, negative = inhibition, actives largely listed as inhibitors | 230,000 tested, 0.66% active; also: % is scaled to controls: 0 for no effect and ±100 for the full control effect; nearly all actives have a fitted effect of over 60% in size
Target sequence (Q9Y468 whole entry, looked up): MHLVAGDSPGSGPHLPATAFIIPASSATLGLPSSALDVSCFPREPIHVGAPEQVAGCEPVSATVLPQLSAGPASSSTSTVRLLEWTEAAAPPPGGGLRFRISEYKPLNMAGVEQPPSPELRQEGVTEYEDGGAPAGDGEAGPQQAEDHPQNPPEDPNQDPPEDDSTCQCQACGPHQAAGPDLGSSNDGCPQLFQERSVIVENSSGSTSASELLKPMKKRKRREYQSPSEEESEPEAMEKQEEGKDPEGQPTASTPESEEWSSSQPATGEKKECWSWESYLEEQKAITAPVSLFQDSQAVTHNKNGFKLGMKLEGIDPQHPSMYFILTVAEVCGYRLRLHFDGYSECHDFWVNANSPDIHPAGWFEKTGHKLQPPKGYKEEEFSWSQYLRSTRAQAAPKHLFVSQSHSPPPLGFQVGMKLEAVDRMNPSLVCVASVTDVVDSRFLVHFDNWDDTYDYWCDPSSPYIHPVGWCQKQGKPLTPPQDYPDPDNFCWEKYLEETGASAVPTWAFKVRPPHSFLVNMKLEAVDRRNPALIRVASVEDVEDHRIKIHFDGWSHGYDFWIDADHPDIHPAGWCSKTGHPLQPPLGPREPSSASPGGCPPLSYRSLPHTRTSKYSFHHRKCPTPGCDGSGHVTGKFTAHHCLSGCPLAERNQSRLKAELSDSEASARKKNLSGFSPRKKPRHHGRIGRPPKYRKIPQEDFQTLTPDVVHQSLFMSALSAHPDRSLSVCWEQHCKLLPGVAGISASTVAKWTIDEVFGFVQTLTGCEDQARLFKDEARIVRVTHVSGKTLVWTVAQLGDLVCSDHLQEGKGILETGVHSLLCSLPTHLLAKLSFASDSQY
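First, the protein-peptide complex forms for 30 min at room temperature (L3MBTL1 50 nM, biotinylated H3K9me1 peptide 75 nM). Next, compounds are pin-transferred and incubated 30 min. Finally, AlphaScreen beads are added and read after 30 min.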
G9a block – inhibitors of human histone lysine methyltransferase G9a | Potency, µM (top dose mostly 102 µM), for inactives: at the highest dose activity, negative = inhibition, hits mostly inhibitors | G9a H3K9 monomethylation, AlphaScreen, 2 h | 350,000 tested, 8.8% active; also: % is scaled to controls: 0 for no effect and ±100 for the full control effect; nearly all actives have a fitted effect of over 75% in size
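AlphaScreen read-out: biotin-H3K9 peptide (500 nM) methylation by 20 nM enzyme with 20 uM SAM, 2 h at room temperature after 15 min compound preincubation; anti-monomethyl H3K9 antibody plus donor/acceptor beads, 10 min dark.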
BAZ2B block – blocks human BAZ2B | AlphaScreen BAZ2B-H3K14Ac peptide displacement | 360,000 tested, 4.4% active | Potency, µM (highest dose often 114 µM), for the others: at the top dose activity change, negative = inhibition, usual class: inhibitors | AID 504333; also: % is scaled to controls: 0 for no effect and ±100 for the full control effect; nearly all actives have a fitted effect of over 60% in size
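Multi-concentration screen (max 110 uM) measuring displacement of acetylated histone H3 peptide from BAZ2B by AlphaScreen, using 50 nM protein, 50 nM peptide and 10 ug/mL streptavidin donor plus Ni-chelate acceptor beads.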
Active calls of the source: *; ? = inconclusive; · = no result given; [ ] = remark or other dose. Hits are enriched below; roughly 11% of the tested compounds scored in any of these assays. Calls follow the shape of the dose curve; as a rule, active = well fitted inhibition curve with a large enough effect; inconclusive = small, poorly fitted or top-dose-only effect; inactive = no such curve, though single readings can be large or run the other way. Potency is read from the fitted curve at half-maximal effect.

SMILES	JMJD2A Tudor	HP1b binding inh	L3MBTL1 inh	G9a block	BAZ2B block
O=C1CS/C(=N/N=C/c2ccccc2)N1Cc1ccco1	-17.4%	7.9%	-0.3%	·	-11.3%
COc1cc(C)c(CNc2ccc(OC)c(OC)c2)cc1C	·	·	-8.7%	?	44.7µM*
COc1ccc2nc(NC(=O)CNS(=O)(=O)c3cccs3)sc2c1	-27.4%	1.4%	·	10.2%[12.7 µM]	-7.2%
CCC(Sc1nc2ncnc(N)c2[nH]1)C(=O)O (stereo not drawn)	-6.0%	35.4%	5.3%	39.8µM*	-22.5%
COc1ccccc1OCC(=O)Nc1ccc2c(c1)OCO2	?	-7.8%	·	-19.1%	50.1µM*
Cc1n[nH]c(=O)c2c(NC(=O)CSc3nncs3)oc(C)c12	-6.9%	32.8%	10.2%	31.2%[0.501 µM]	12.7%
Cc1ccc(OCCC(=O)Nc2ccc(S(=O)(=O)Nc3cc(C)nc(C)n3)cc2)cc1	-9.7%	28.1%	-0.1%	-44.9%	-6.9%
COc1ccc(OC)c(CNc2ccc3c(c2)nc(C)n3C)c1	-35.9%	-9.6%	·	35.5µM*	-35.7%
O=C(NCc1ccccc1)c1cnc(N2CCCCC2)c2ccccc12	10.3%	26.7%[57 µM]	·	22.8%[59 µM]	27.9%
O=C(Nc1ccc2nc(SCC(=O)N3CCCC3)sc2c1)c1cccc(F)c1	-13.9%	54.3%	·	3.1%[59 µM]	-27.3%
CCCC(C(=O)Nc1ccc(S(=O)(=O)N2CCOCC2)cc1)c1ccccc1 (stereo not drawn)	-7.4%	13.0%	10.3%	32.6%[12.7 µM]	7.3%
O=C(Nc1ccccc1N1CCCC1)C1CCN(S(=O)(=O)c2ccccc2C(F)(F)F)CC1	?	20.4%	?	35.5µM*	-31.2%
COc1ccc(/C=C2\SC(=O)N(CCNC(=O)CN3C(=O)NC4(CCCC4)C3=O)C2=O)cc1	-20.7%	13.0%	6.1%	50.1µM*	9.2%
C=CCOc1c(Br)cc(CNc2nccs2)cc1OC	?	0.8%	-5.6%	11.2µM*	?
COc1ccccc1NC(=O)N(C1CCCC1)C1CCN(C(C)=O)CC1	-4.8%	23.6%	10.6%	39.8µM*	8.7%
Cn1c(Cc2ccccc2)nnc1SCC(=O)N1CCN(c2ccccc2)CC1	0.3%	30.7%	3.6%	-37.7%[12.7 µM]	13.4%
CN(C(=O)c1sc2nc(N3CCCC3)c3c(c2c1N)CC(C)(C)OC3)c1ccccc1	10.5%	37.9%	·	44.7µM*	-25.0%
O=C(CN1CCN(Cc2ccc(Cl)cc2)CC1)N/N=C/c1cccc(F)c1	-3.9%	16.3%	3.3%	·	-11.5%
O=[N+]([O-])c1cccc(CN2CCN(c3cccc4[nH]ccc34)CC2)c1	56.2µM*	-29.0%	·	31.6µM*	?
CCn1cc(C(=O)N2CCN(c3ccc(OC)cc3)CC2)c(=O)c2cc(S(=O)(=O)N3CCCCC3)ccc21	-29.9%	-6.8%	?	50.1µM*	?
CC(NC(=O)c1nn(C)c2c1CSc1ccccc1-2)c1ccccc1 (stereo not drawn)	6.0%	31.2%	·	?	-22.9%
Cc1ccc(-c2nc3c(c(=O)[nH]c(=O)n3Cc3ccccc3)n2Cc2ccccc2)o1	-23.3%	-6.7%	-3.4%	10µM*	12.7%
O=C(O)CC1S/C(=N/N=C/C=C/c2ccccc2)NC1=O (stereo not drawn)	79.4µM*	22.1%	10.0%	7.94µM*	79.4µM*
CCN1CCN(C(=O)CS(=O)Cc2nc(-c3cccc(C)c3)oc2C)CC1 (stereo not drawn)	-16.8%	45.3%	·	-3.3%	-5.4%
CC(CC(=O)Nc1nnc(CC(C)(C)C)s1)c1ccccc1 (stereo not drawn)	-11.8%	-7.0%	0.5%	39.8µM*	5.4%
SMILES	JMJD2A Tudor	HP1b binding inh	L3MBTL1 inh	G9a block	BAZ2B block
CCCCOc1ccc(C(=O)N(Cc2ccco2)Cc2ccco2)cc1	?	11.5%	·	-29.5%[59 µM]	-7.9%
Cc1ccc(CNC(=O)Cn2nnc(C(=O)Nc3cc(C)ccc3C)c2N)cc1	-6.8%	55.8%	·	-5.4%[59 µM]	-12.0%
CC(C)Oc1ccc(CNS(=O)(=O)c2ccc3c(c2)C(C)(C)C(=O)N3C)cc1	8.8%	27.5%	·	2.8%[59 µM]	2.9%
CN(CCCNC(=O)c1cccc(N2CCCC2=O)c1)c1ccccc1	-26.8%	14.3%	-21.5%	8.91µM*	-25.5%
Cc1ccc(S(=O)(=O)N(C)c2c(C)ccc(S(=O)(=O)NC(C)(C)C)c2C)cc1	-27.7%	4.8%	-3.2%	?	-3.0%
COc1ccc(NC(=O)CCc2c(C)nc3c(c2C)c(=O)n(C)c(=O)n3C)cc1OC	-10.1%	18.0%	·	2.6%[59 µM]	-12.5%
CC1(C)CC(=O)C2=C(C1)OC1=C(C(=O)CC(C)(C)C1)C2c1ccc(O)c([N+](=O)[O-])c1	-20.3%	23.1%	·	-27.1%	-4.1%
CC(=O)Nc1ccc(NC(=O)C(C)OC(=O)c2ccc(S(=O)(=O)N3CCCCCC3)cc2)cc1 (stereo not drawn)	-17.2%	3.7%	3.1%	·	·
CCOc1ccc(NC(=O)Cn2c(=O)n(Cc3ccc(C(=O)NCc4ccc(C)cc4)cc3)c(=O)c3ccccc32)cc1	-17.8%	8.7%	·	-28.7%[59 µM]	?
CCCCN(Cc1ccccc1)S(=O)(=O)c1ccc2c(c1)CC(C)N2C(=O)CC (stereo not drawn)	14.3%	85.2%	·	-4.6%[59 µM]	·
CC1SC2(NC1=O)C1CC3CC(C1)CC2C3 (stereo not drawn)	-3.5%	26.5%	-8.3%	9.1%	-2.8%
Oc1cc2c(cc1C(c1ccc(Cl)c(Cl)c1)N1CCCC1)OCO2 (stereo not drawn)	10µM*	20µM*	-17.1%	1.41µM*	35.5µM*
Cc1c(OCC(=O)NCc2ccccn2)ccc2c3c(c(=O)oc12)CCCC3	50.1µM*	13.5%[57 µM]	·	?	-13.1%
COc1ccc(OC)c(NC(=S)NCc2ccc(S(N)(=O)=O)cc2)c1	-10.5%	-17.9%	-2.2%	44.7µM*	5.5%
COc1ccccc1NC(=O)C1=C(C)Nc2nc(SCc3ccc(Cl)cc3)nn2C1c1ccccc1Cl (stereo not drawn)	-12.6%	23.9%	·	-3.5%[59 µM]	-2.4%
COc1cc(/C=C2\C(=N)N3N=C(S(C)(=O)=O)SC3=NC2=O)ccc1OCCOc1ccccc1C	?	?	·	25.1µM*	56.2µM*
Nc1nc(Nc2ccccc2)sc1C(=O)c1ccccc1	?	?	·	44.7µM*	39.8µM*
CCCC(C)c1nnc(NC(=O)C(=O)OCC)s1 (stereo not drawn)	17.8µM*	?	-8.0%[11.4 µM]	?	56.2µM*
NC(=O)CC(NC(=O)Cc1ccc(Br)cc1)c1ccc(NCCN2CCCCC2)c([N+](=O)[O-])c1 (stereo not drawn)	-5.0%	21.2%	-7.4%	·	50.1µM*
CCOC(=O)N1CCN(S(=O)(=O)CCNC(=O)c2ccccc2)CC1	-12.1%	-11.0%	3.0%	-28.3%	-1.6%
Cc1ccc(NC(=O)CN2C(=O)S/C(=C/c3ccc(O)c([N+](=O)[O-])c3)C2=O)cc1C	22.4µM*	?	25.1µM*	·	14.1µM*
CCn1c(CCNC(=O)c2cccs2)nnc1SCC(=O)c1ccc(OC)cc1	28.2µM*	?	·	·	·
COc1cccc(CNC(=O)c2ccc(CNS(=O)(=O)c3ccc(C)cc3)cc2)c1	-24.2%	13.7%	·	-0.9%[59 µM]	-1.1%
COc1ccc(S(=O)(=O)CCC(=O)Nc2cc(C)ccc2OC)cc1	-13.1%	33.1%	·	28.2µM*	-1.0%
